# In publication PMC7819943, “Rice protein-binding microarrays: a tool to detect cis-acting elements near promoter regions in rice”:
# In all, about 35,000 sequences were measured (“fluorescence intensity (a.u.)”: median about 10,000, highest 2% from about 52,000 on). The full list was thinned out, with the highest values kept by preference.
# Target: T1, OsWOX13 (Oryza sativa, UniProt Q5QMM3 1-267)
# T1 sequence: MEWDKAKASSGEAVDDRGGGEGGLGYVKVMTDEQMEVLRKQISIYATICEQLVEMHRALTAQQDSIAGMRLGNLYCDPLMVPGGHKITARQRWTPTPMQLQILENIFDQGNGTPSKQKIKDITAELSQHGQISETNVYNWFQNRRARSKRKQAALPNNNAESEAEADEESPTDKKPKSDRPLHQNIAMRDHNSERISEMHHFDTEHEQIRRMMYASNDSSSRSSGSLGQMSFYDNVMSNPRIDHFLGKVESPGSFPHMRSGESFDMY
# Assay: protein-binding microarray (RPBM); PBS, 2% BSA, 51.3 ng/ul salmon testes DNA, 50 uM zinc acetate, 200 nM TF, 25 C, 1 h; high values mean tight binding
# Conditions: protein: recombinant; tags: N-terminal polyhistidine and DsRed monomer fusion (pET32a); label: CyDye5-dUTP incorporated in the synthesized complementary strand; 3' TTTTT single-stranded linker to array surface; dsDNA, one strand shown
# Method in brief: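 Per-feature fluorescence intensity (arbitrary units), read on an Axon 4000B scanner, is the binding signal. Transcription factors carrying an N-terminal polyhistidine tag and DsRed fusion were expressed in E. coli BL21-CodonPlus and purified on Ni–NTA. A custom Agilent array, made double-stranded by primer extension with Cy5-dUTP and blocked with 2% BSA, was incubated with 200 nM protein in PBS, 2% BSA, salmon testes DNA and 50 µM zinc acetate at 25 °C for 1 h and then washed.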
row,Sequence,binding signal
1,AAGAAAACCTAATTGTTACTACCATTTACCAAACCTACCACGGAGTCACCTAGTGCAG,3910 fluorescence intensity (a.u.)
2,ATTTAATAGTATTAAACGTAGATTACTGATAAAACCTATTCGGAGTCACCTAGTGCAG,4260 fluorescence intensity (a.u.)
3,TCTGATTGATGATGACGATGATGGCGGCTGTGCAGCTGAACGGAGTCACCTAGTGCAG,47600 fluorescence intensity (a.u.)
4,CCTGGCTGATCGATAATTAATCCGTCCTCGCCGTCGCCATCGGAGTCACCTAGTGCAG,15400 fluorescence intensity (a.u.)
5,AGCAAAATTGATTGCTAATCTTCGGTGTCCAGCAGAGCCCCGGAGTCACCTAGTGCAG,64900 fluorescence intensity (a.u.)
6,ATAATTTGCTAATACTTAATTAATCACGTGTTAATGGATCCGGAGTCACCTAGTGCAG,36600 fluorescence intensity (a.u.)
7,GTTTTATTCTGATTAAATTAAATGCCACAGGGACATTGTCCGGAGTCACCTAGTGCAG,9600 fluorescence intensity (a.u.)
8,CGTTTCTGATTTGATTCTTCCAAATTTTGGGTTCCTGATTCGGAGTCACCTAGTGCAG,24800 fluorescence intensity (a.u.)
9,GTAGGAACACTAATTAATCACTCATTGATATGTGTAATCCCGGAGTCACCTAGTGCAG,14700 fluorescence intensity (a.u.)
10,CACATGCAAATTATCGTGCGTCTGTATGTGGCATGCTTGTCGGAGTCACCTAGTGCAG,4230 fluorescence intensity (a.u.)
11,GGCTAATAGTAGGTTGATTAGTCCTTATTGTGCTTGCCCTCGGAGTCACCTAGTGCAG,28500 fluorescence intensity (a.u.)
12,TACCGATAATTTGTTATAGATCCCTAGACGTACATTCCTCCGGAGTCACCTAGTGCAG,19900 fluorescence intensity (a.u.)
13,CTTGTATGTTTGTGGATTGATATATTATATATTGATATATCGGAGTCACCTAGTGCAG,6720 fluorescence intensity (a.u.)
14,TAGATTGGCTATAGATGAATTGGAGCTAGTAGTTGGCTATCGGAGTCACCTAGTGCAG,25400 fluorescence intensity (a.u.)
15,ATTTGATTGAATGTAGAGATTCTTGTAATAGGATTCTTTGCGGAGTCACCTAGTGCAG,64700 fluorescence intensity (a.u.)
16,TCAAAATTGGAAGTTTTGTTGAAATTGAAACAATGTGATGCGGAGTCACCTAGTGCAG,19500 fluorescence intensity (a.u.)
17,TTGATTAATTTATTTATAGTTTTGTGAAAGTTTGCGCCGTCGGAGTCACCTAGTGCAG,57900 fluorescence intensity (a.u.)
18,ATAATTGAAAATTGATTAGAGTACCTTTTGATGAGATAGCCGGAGTCACCTAGTGCAG,57300 fluorescence intensity (a.u.)
19,ATTGATAATTAGTTCACCGAAGTAGTAGGGCGCGACACGCCGGAGTCACCTAGTGCAG,15900 fluorescence intensity (a.u.)
20,TGATGGATTAATATATGATTAATTAAGTATTAGCTTAAACCGGAGTCACCTAGTGCAG,13200 fluorescence intensity (a.u.)
21,TGCATTGATTTGGTATAATTGACCATGCTTTGCGATGCAACGGAGTCACCTAGTGCAG,57700 fluorescence intensity (a.u.)
22,ATTGAATAATCAAAATTTCAATCTTTGATCGATGAGGTATCGGAGTCACCTAGTGCAG,12100 fluorescence intensity (a.u.)

row,Sequence,binding signal
1,GGGCATAAATTTTGGTGATTTTCGGTTTTCTGAAGTTCCTCGGAGTCACCTAGTGCAG,7130 fluorescence intensity (a.u.)
2,ATTAAATTTGGGCTAACTGGCCTCCACACATCCCATATAACGGAGTCACCTAGTGCAG,11000 fluorescence intensity (a.u.)
3,GTGCTCTAATTATTTGTATCTTACAGATAGATGACAGAGCCGGAGTCACCTAGTGCAG,19100 fluorescence intensity (a.u.)
4,CCATCACATCCGTTGGCCTAATTGATTTGTGAAGCATCAACGGAGTCACCTAGTGCAG,4240 fluorescence intensity (a.u.)
5,CTCCTTACAAATTTTGAAGATAATTTCGTAACACTTGGGGCGGAGTCACCTAGTGCAG,7610 fluorescence intensity (a.u.)
6,GCAGATTAGTCGTTAGTGGTGACAGAAACGGCAAAAGTGGCGGAGTCACCTAGTGCAG,6220 fluorescence intensity (a.u.)
7,TTTGATTGAGATTGATAATAACCTGCTGTAACTTAGCGAACGGAGTCACCTAGTGCAG,61100 fluorescence intensity (a.u.)
8,AATTATTGATTTGATGAAACTAATTTAGTATTATAAAGAGCGGAGTCACCTAGTGCAG,51000 fluorescence intensity (a.u.)
9,ATGGATATAAATTGATGAGTACAGTCCTGAGAACTGCAAGCGGAGTCACCTAGTGCAG,32600 fluorescence intensity (a.u.)
10,TTGATTGATTTGTTTGCACTCCATGAAATAAGTGAGGGCTCGGAGTCACCTAGTGCAG,65200 fluorescence intensity (a.u.)
11,CCACCGTGATTTTCGCTCCCATCACCGCGCGAGGACTCCGCGGAGTCACCTAGTGCAG,3320 fluorescence intensity (a.u.)
12,CCGCAATTATTGGCCCTTAATTGTGAGGTTAATCCGTGGCCGGAGTCACCTAGTGCAG,60900 fluorescence intensity (a.u.)
13,TATCTCTAATTTAGTTAATTTAACTTGTTGATCGATCGCTCGGAGTCACCTAGTGCAG,21700 fluorescence intensity (a.u.)
14,AATTGATTTACAATACTTCCTCCGTTTCACAATATAAGTGCGGAGTCACCTAGTGCAG,24700 fluorescence intensity (a.u.)
15,TGGATTTTAAATTAAGTAAATTGCACCAGCGGTCCTTAAACGGAGTCACCTAGTGCAG,6480 fluorescence intensity (a.u.)
16,CTGGACTGTCAAATCAAGGAGGATTGCGTACTAATCATGTCGGAGTCACCTAGTGCAG,9940 fluorescence intensity (a.u.)
17,CCGAATTTCTATTATTTCTTAATTGTATTTCTATATGGACCGGAGTCACCTAGTGCAG,7410 fluorescence intensity (a.u.)
18,AAATTCCGAATTTGATTCTTAATTAAGGCGAGCTATTCACCGGAGTCACCTAGTGCAG,3490 fluorescence intensity (a.u.)
19,ATGTATTTAATTATAGATTTAATAAAATTAATCTAGTGTTCGGAGTCACCTAGTGCAG,17500 fluorescence intensity (a.u.)
20,TAATTAATTGATTAATGACTAAACTTGGCCATCAACCGCTCGGAGTCACCTAGTGCAG,64800 fluorescence intensity (a.u.)
21,AAGAGATTGGAATCGGGCGTACCGGAGAACTTTGGAGATGCGGAGTCACCTAGTGCAG,12100 fluorescence intensity (a.u.)
22,ATTTATGTAATTATCATTTATTTTATTGTAAATTTATTTACGGAGTCACCTAGTGCAG,16300 fluorescence intensity (a.u.)

row,Sequence,binding signal
1,AGCCTAATTACGCCATGATTTGACAATGTGGTGCTACAGTCGGAGTCACCTAGTGCAG,58300 fluorescence intensity (a.u.)
2,TAGATTGATCGGACTAACCACCCCATTTTACACCATTTGCCGGAGTCACCTAGTGCAG,20900 fluorescence intensity (a.u.)
3,ATCAATTCAAATTTAAATTTTGATGAAACTCTTCGAAATCCGGAGTCACCTAGTGCAG,14400 fluorescence intensity (a.u.)
4,AACAAATAAATTACTATTAGAGTAGGATGTTCGGCAAAGTCGGAGTCACCTAGTGCAG,7390 fluorescence intensity (a.u.)
5,ATGATTTGCATGATTGCTTGCTTGCTTGCTGCTATGGCCACGGAGTCACCTAGTGCAG,62700 fluorescence intensity (a.u.)
6,AATCTCAAATTGAATCCATTTTATTTGATGACGATTTATTCGGAGTCACCTAGTGCAG,9810 fluorescence intensity (a.u.)
7,ACTTGTAGTAATTTAATTTGAAATTCTGTTCTTGCCTCTGCGGAGTCACCTAGTGCAG,6760 fluorescence intensity (a.u.)
8,TGTTGTTAGATGATAAAACATGATTAATATTTTATGCGTGCGGAGTCACCTAGTGCAG,3610 fluorescence intensity (a.u.)
9,CACATTCAGTTCTAGATTAATTTATTTTGGATGAATGTATCGGAGTCACCTAGTGCAG,6060 fluorescence intensity (a.u.)
10,CTAAACACGTCCTATCATGTCACGTAGATAATATGACACGCGGAGTCACCTAGTGCAG,4110 fluorescence intensity (a.u.)
11,TGGACATTGACAAAATCACAGATCCAGTAAGTACTAGTATCGGAGTCACCTAGTGCAG,3170 fluorescence intensity (a.u.)
12,CCATGATTTGACAATGTGATGCTACAGTAAACATTTGCTACGGAGTCACCTAGTGCAG,42800 fluorescence intensity (a.u.)
13,AACCCTGATTTCCGTGCTCAACGTTTGACCGTCCGTCTTGCGGAGTCACCTAGTGCAG,4670 fluorescence intensity (a.u.)
14,GATTTAATGGATCACCTGCTATTACAGATTCCTTCAGTTGCGGAGTCACCTAGTGCAG,4210 fluorescence intensity (a.u.)
15,TACACGAGATTGGAGGCACTAGGCCTCAGTACATGGCACGCGGAGTCACCTAGTGCAG,3870 fluorescence intensity (a.u.)
16,GAGTAATATTCAACATTTTGATTAGAGGTTAACCGGTGTACGGAGTCACCTAGTGCAG,5370 fluorescence intensity (a.u.)
17,TGATGGGAAAACTTTAAAATTAATTTTGAATTTAAGGTTGCGGAGTCACCTAGTGCAG,4960 fluorescence intensity (a.u.)
18,TCATTTCTCCAATCATAGGAGCTGGCGCATTGATCGATCACGGAGTCACCTAGTGCAG,6160 fluorescence intensity (a.u.)
19,CGGGTTTGATTTGATTTGATTTTGATTTTGATTTGCTTCTCGGAGTCACCTAGTGCAG,53400 fluorescence intensity (a.u.)
20,ATGTGATTGATTCTGCTGGTGGATTCTCTCTTCGGTTTGCCGGAGTCACCTAGTGCAG,62800 fluorescence intensity (a.u.)
